Measured values published in publication PMC5540273 (PLoS ONE, 2017).

Key:
Conditions in all cases: concentration: 1 μM, replicates: in singlicate; n = 1
AMPK-alpha1 = system: T1, AMPK-alpha1
T1 construct: gene PRKAA1

AMPK-alpha2 = system: T2, AMPK-alpha2
T2 construct: gene PRKAA2

ANKK1 = system: ANKK1
ARK5 = system: T3, ARK5
T3 construct: gene NUAK1

ASK1 = system: T4, ASK1
T4 construct: gene MAP3K5

ASK2 = system: T5, ASK2
T5 construct: gene MAP3K6

AURKA = system: AURKA
AURKB = system: AURKB
AURKC = system: AURKC
AXL = system: AXL
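Also: KINOMEscan kinase panel screen.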

| SMILES | %Inh (AMPK-alpha1) [%] | %Inh (AMPK-alpha2) [%] | %Inh (ANKK1) [%] | %Inh (ARK5) [%] | %Inh (ASK1) [%] | %Inh (ASK2) [%] | %Inh (AURKA) [%] | %Inh (AURKB) [%] | %Inh (AURKC) [%] | %Inh (AXL) [%] |
| --- | --- | --- | --- | --- | --- | --- | --- | --- | --- | --- |
| CC(C)c1ccc(O)cc1Nc1ccnc2ccc(C(F)(F)F)cc12 [GW482059] | 20 | 13 | 0 | 0 | 1 | 0 | 0 | 0 | 0 | 14 |
| Cc1nccc(-c2c(-c3ccc(F)cc3)ncn2CCCN2CCOCC2)n1.Cl [SB-282975] | 0 | 0 | 33 | 0 | 7 | 20 | 8 | 14 | 34 | 0 |
| COC(=O)C(Cc1ccccc1)NC(=O)NC1CCN(c2ccnc(Nc3ccc(F)cc3)n2)C1 (stereo not shown) [GSK1379714] | 7 | 0 | 0 | 0 | 5 | 0 | 43 | 11 | 35 | 3 |
| O=C(Nc1n[nH]c2nc(-c3ccco3)c(Br)cc12)C1CCN(Cc2ccccc2)C1.O=C(O)[C@H](O)[C@@H](O)C(=O)O (stereo not shown) [SB-742034] | 9 | 0 | 11 | 0 | 13 | 17 | 34 | 17 | 7 | 13 |
